Most compounds without a hit are left out; they make up all but 5.2% or so of the library.
Sfp inh: inhibitors of Bacillus subtilis Sfp phosphopantetheinyl transferase. Q9F4F7. Biochemical Sfp PPTase activity, qHTS. Potency, µM, most hits filed as inhibitors. 310,000 compounds, 3.5% hits;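 note: the enzyme is Sfp with the accession as filed and its product quenches rhodamine fluorescence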
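Fluorescence-quenching assay with 15 nM Sfp, 5 uM rhodamine-CoA and 12.5 uM BHQ-2-labelled ybbR peptide in pH 7.6 Hepes/MgCl2 buffer. Enzyme was pre-incubated with compound for 15 min at room temperature. Rate was taken from the 30-min fluorescence change (525/598 nm).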
Tau fibril ThT: inhibitors of human tau fibril formation, thioflavin T binding | P10636 | recombinant tau K18 P301L, heparin-induced fibrillization, ThT fluorescence | Potency, µM (top dose mostly 57.4 µM), usual class: inhibitors | 270,000 compounds, 2.1% hits | AID 1460; note: nearly all actives have a fitted effect of over 55% in size
Target sequence (P10636 561-689 P618L limits assumed): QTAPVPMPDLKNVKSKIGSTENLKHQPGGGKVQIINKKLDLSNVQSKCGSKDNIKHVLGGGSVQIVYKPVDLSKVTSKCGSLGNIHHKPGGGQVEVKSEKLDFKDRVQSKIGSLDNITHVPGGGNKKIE
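Tau K18 P301L fragment (15 uM unlabeled plus 0.24 uM Alexa 594-labeled) in 100 mM sodium acetate pH 7 with compound, fibrillization induced by 20 uM heparin for 6 hr at 37 C. Thioflavin T (30 uM) added, fluorescence read after 1 hr (ex 450, em 510 nm).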
Tau fibril FP: tau fibrillization inhibition (FP); 280,000 compounds, 0.39% hits; Potency, µM (top dose mostly 57.7 µM), usual class: inhibitors; P10636; K18 P301L tau heparin fibrillization, Alexa594 FP, 6 h; AID 1468; note: nearly all actives have a fitted effect of over 55% in size
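Human K18 P301L fragment (15 uM unlabeled plus 0.24 uM Alexa 594-labeled) in 100 mM sodium acetate pH 7 with compound, aggregation induced by 20 uM heparin for 6 hr at 37 C. ThT (30 uM) added for 1 hr, then Alexa 594 FP read.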
Tau fluor counter: counter-screen for tau fibril formation inhibitors | tau K18 P301L (four-repeat tau fragment) Alexa594 fluorescence, heparin fibrillization | Potency, µM (doses to about 57.7 µM) | 280,000 compounds, 0.93% hits | AID 1463; note: nearly all actives have a fitted effect of over 55% in size
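Human K18 P301L tau (15 uM unlabeled plus 0.24 uM Alexa 594-labeled, final) in 100 mM sodium acetate pH 7 was mixed with compound and 20 uM heparin and incubated 6 hr at 37 C.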
FBPA coupling cs: counter-screen for Giardia aldolase inhibitors: coupling enzyme system. coupling enzyme system counterscreen, AmpLite Red fluorescence. activity change, negative = inhibition, % at 58.2 µM, hits read low. 290,000 compounds, 0.67% hits. AID 2472; in the data active = activity change below about -30%
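Counterscreen lacking aldolase: glyceraldehyde-3-phosphate coupling-enzyme reagent preincubated 10 min at RT with compound (at 57.5 uM final), then substrate/coupling system with AmpLite Red added; fluorescence read at 525/598 nm after 20 min RT.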
Large screens that a line does not name were inactive; [ ] = dose if it differs, or a comment. Unless noted, calls come from the whole dose curve; as a rule, active = well fitted curve in the direction sought with a large enough effect; inconclusive = small, poorly fitted or top-dose-only effect, or another doubt; inactive = no such curve, though single readings can be large; an effect the other way counts as inactive or inconclusive.

O=C(c1ccccc1)c1c2c(cc3sc4ccccc4[n+]13)-c1cccc3cccc-2c13	Sfp inh inconclusive, Tau fibril ThT 6.31µM, Tau fibril FP inconclusive, Tau fluor counter inconclusive
O=C(CCSCCC(=O)NCc1ccco1)NCc1ccco1	Sfp inh 15.8µM, Tau fibril ThT 14.1µM, Tau fibril FP inconclusive
CSCC[C@H](NC(=O)[C@H](CC(C)C)NC(=O)[C@H](CO)NC(=O)[C@H](CCC(=O)O)NC(=O)[C@H](CC(C)C)NC(=O)[C@H](Cc1ccc(O)cc1)NC(=O)[C@H](CCCCN)NC(=O)[C@H](CCCCN)NC(=O)[C@H](C)NC(=O)[C@H](CO)NC(=O)[C@H](CC(C)C)NC(=O)[C@H](CCC(N)=O)NC(=O)CNC(=O)[C@H](CC(C)C)NC(=O)[C@H](CC(C)C)NC(=O)[C@H](CCCCN)NC(=O)[C@H](CO)NC(=O)[C@H](Cc1ccccc1)NC(=O)[C@H](CC(=O)O)NC(=O)[C@H](CO)NC(=O)[C@@H](NC(=O)[C@H](Cc1ccccc1)NC(=O)[C@@H](NC(=O)CNC(=O)[C@H](CC(=O)O)NC(=O)[C@H](C)NC(=O)[C@@H](N)Cc1cnc[nH]1)C(C)C)[C@@H](C)O)C(N)=O	none (no result: Tau fibril ThT, Tau fibril FP, Tau fluor counter)
O=c1c2cc(N3CCOCC3)ccc2[nH]c(=S)n1Cc1ccco1	Sfp inh 7.9µM, Tau fibril ThT inconclusive, Tau fibril FP inconclusive, Tau fluor counter inconclusive
CC1=CC(C)(C)N2C(=O)C(=Nc3ccc(O)cc3)c3cccc1c32	Sfp inh inconclusive, Tau fibril ThT 13µM, Tau fibril FP 28µM, Tau fluor counter inconclusive, FBPA coupling cs -45
C=C(C)C(O)/C=C/CCCCCCC (stereo not given)	none
CCc1ccc(O)c(N=Cc2ccccc2O)c1	Tau fibril ThT inconclusive
Nc1nc(SCC(=O)NCCCN2CCOCC2)nc2sc3c(c12)CCC3	Sfp inh 28µM
CCC(=O)C1=C(c2ccc(F)cc2)N(C(=O)CC)n2cnnc2S1	Tau fibril ThT 10µM, Tau fibril FP inconclusive (no result: Sfp inh, FBPA coupling cs)
CC1(C)CC(=O)C(=Cc2cn(CCC#N)nc2-c2ccc(F)cc2)C(=O)C1	Sfp inh 56.2µM, Tau fibril ThT inconclusive
Cn1ncc([N+](=O)[O-])c1C(=O)N/N=C/c1ccc(F)cc1	none
Cc1ccc(Cl)cc1N1CCN(C(=O)c2cc(S(=O)(=O)N3CCCC3)c[nH]2)CC1	Tau fibril ThT inconclusive, Tau fluor counter inconclusive (no result: Sfp inh, FBPA coupling cs)
N#Cc1c(SCC(N)=O)nsc1SCc1ccc(Cl)cc1	none
COC(=O)CCC(=O)OC1(C)C(=O)C=C2C=C(C3CC3)OC=C2C1=O (stereo not given)	Tau fibril ThT inconclusive
CSC1=NC(C)(C)C=C(/C=C/c2ccc(Cl)cc2)N1	Sfp inh 39.8µM, Tau fibril ThT inconclusive
Cc1cccc(S(=O)(=O)Nc2cccc3c2C(=O)c2ccccc2-3)c1	Tau fibril ThT inconclusive, Tau fluor counter inconclusive
COc1ccc(Cl)cc1C(=O)Nc1ccc2nc(Nc3cccc(Cl)c3)cc(C)c2c1	Tau fibril ThT inconclusive, Tau fluor counter 16µM[quencher] (no result: Sfp inh, FBPA coupling cs)
Cc1cc(C(=O)N/N=C/c2cc(N=Nc3ccccc3)ccc2O)n[nH]1	Tau fibril ThT 7.1µM, Tau fluor counter inconclusive
COc1ccc2c(c1)-c1nc(/N=C/c3ccccc3O)sc1CC2	Tau fibril ThT 31.6µM, Tau fibril FP inconclusive, Tau fluor counter inconclusive
CC(=O)c1cccc(NC(=S)Nc2cccc3ccccc23)c1	none (no result: Tau fibril ThT, Tau fibril FP, Tau fluor counter)
CC(=O)N1CCN(c2nc(-c3ccco3)c3c(c2C#N)CC(C)(C)SC3)CC1	Sfp inh 44.7µM, Tau fibril ThT inconclusive
O=C(Nc1ccc(N2CCOCC2)c(Cl)c1)c1cc2ccccc2o1	Tau fibril ThT inconclusive, Tau fluor counter inconclusive, FBPA coupling cs -33
Cc1cc(Nc2cccc(Cl)c2)nc2ccc(NC(=O)Cc3cccc(C(F)(F)F)c3)cc12	Tau fibril ThT inconclusive, Tau fibril FP inconclusive, Tau fluor counter 4µM[quencher] (no result: Sfp inh, FBPA coupling cs)
Nc1nn(-c2ccccc2)c(N)c1N=Nc1ccc2c(c1)OCO2	Tau fibril ThT 1.8µM, Tau fluor counter inconclusive
COc1cccc(NC(=O)C(NCCC(C)C)c2ccccc2)c1 (stereo not given)	none
Cc1ccc(C(=O)C(OC(=O)c2c(C)cc(=O)oc2C)c2ccccc2)cc1 (stereo not given)	none
CCCCCn1c(C)c2c(OCC)cccc(=O)c2c1C	none (no result: Tau fibril ThT)
O=C(Nc1ccc2nc(-c3ccco3)c(-c3ccco3)nc2c1)N1CCN(c2ccccn2)CC1	Sfp inh 20µM, FBPA coupling cs -41
COC(=O)[C@@]1(Cc2ccccc2)[C@H]2c3cc(C(=O)N4CCCC4)n(C)c3C[C@H]2CN1C(=O)c1ccccc1	none
Cn1ccc2cc(S(=O)(=O)N3CCN(C(=O)Nc4cccc(F)c4)CC3)ccc21	none (no result: Sfp inh, FBPA coupling cs)
COc1ccccc1NC(=O)C1=C(C)Nc2c(C(=O)Nc3cccc(C)c3)cnn2C1c1ccccc1Cl (stereo not given)	Tau fibril FP inconclusive (no result: Sfp inh, FBPA coupling cs)
CCN(c1ccccc1)S(=O)(=O)c1nnc(NC(=O)c2cccs2)s1	Tau fibril ThT 2.24µM, Tau fibril FP inconclusive (no result: Sfp inh, FBPA coupling cs)
O=C(NCCN1CCOCC1)c1ccc(/C=C2\Sc3ccccc3N(Cc3ccccc3F)C2=O)cc1	none (no result: Tau fibril ThT, Tau fibril FP, Tau fluor counter)
COc1ccc(NS(=O)(=O)c2ccc3oc(SC)nc3c2)cc1	Sfp inh 50µM (no result: Tau fibril ThT, Tau fibril FP, Tau fluor counter)
COc1cccc(-c2nnc3n2N=C(c2ccccc2OC)CS3)c1	none (no result: Tau fibril ThT, Tau fibril FP, Tau fluor counter)
O=C(CSc1ccc(-c2ccco2)nn1)c1cccc([N+](=O)[O-])c1	Sfp inh 14µM, Tau fibril ThT inconclusive
COc1cccc(NC(=S)Nc2ccc(Br)cc2Cl)c1	Tau fluor counter inconclusive
O=C(Nc1nc(-c2ccccc2)cs1)c1cccs1	none
COc1cc(C2CC(=O)N3CN(Cc4ccco4)CSC3=C2C#N)ccc1OCc1ccccc1 (stereo not given)	Sfp inh 3.55µM, Tau fibril ThT 20µM, Tau fibril FP inconclusive, Tau fluor counter inconclusive
C[C@@](N)(Cc1ccc(O)cc1)C(=O)O	Tau fibril ThT inconclusive, Tau fluor counter inconclusive
O=C(CSc1ccc(-c2ccco2)nn1)NCc1ccc(Cl)cc1	Tau fibril ThT inconclusive
COc1ccc(CNC(=O)CSc2nnc(C)c3c(C)n(-c4ccccc4)nc23)c(OC)c1	none (no result: Sfp inh, FBPA coupling cs)
O=c1/c(=C/c2ccc(O)c([N+](=O)[O-])c2)sc2nc3ccccc3n12	Tau fibril ThT 2µM
Cc1ccc(-n2nc3c(N4CCC(C(=O)NCCC(C)C)CC4)nnc(C)c3c2C)cc1	none (no result: Sfp inh, FBPA coupling cs)
COc1ccc2cc(C(=O)N/N=C/c3sc4ccccc4c3O)ccc2c1	Tau fibril ThT 1.3µM, Tau fluor counter 7.9µM[quencher]
N#CC1=C2SCN(Cc3ccccc3)CN2C(=O)CC1c1ccc2c(c1)OCO2 (stereo not given)	Sfp inh 1.78µM, Tau fibril ThT 20µM, Tau fibril FP inconclusive, FBPA coupling cs -31.8
N#Cc1c(Nc2ccccc2C(F)(F)F)s[nH]c1=O	Sfp inh 3.5µM, Tau fibril ThT 16µM, Tau fibril FP 28µM
Cc1ccc(O)c(N=Cc2cc(Cc3ccccc3)cc([N+](=O)[O-])c2O)c1	Sfp inh 8.9µM, Tau fibril ThT 8.9µM, Tau fibril FP inconclusive, Tau fluor counter inconclusive
Cc1ccccc1NC(=O)Cn1nc(-c2ccccc2)nc(Cc2ccccc2)c1=O	none (no result: Sfp inh, FBPA coupling cs)
Cc1nnc(N/N=C/c2ccc(Br)cc2)n1N	Sfp inh inconclusive (no result: Tau fibril ThT, Tau fibril FP, Tau fluor counter)

High-throughput results as filed in PubChem BioAssay.
